Among all 370,000 compounds or so, about 5,400 (1.5%) were called active. The sample holds actives, similar compounds and a random draw of the others, so the mix is not that of the screen.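 How the source made its calls: active means activation above the mean of all tested compounds plus 3 SD (cut at about 5.5% in these data); inactive means the rest.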
system: DAF-12 nuclear receptor (Haemonchus contortus); assay: H. contortus DAF-12 nuclear receptor activators, primary screen, cell-based, luminescence, HEK293, lit1-tk-luc reporter (AID 652067); conditions: HEK293 hcDAF-12 lit1-tk-luc reporter, at 6.8 µM, active compounds read high, 0% DMSO, 100% Δ7-dafachronic acid;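 further: 100% = response to 3 µM Δ7-dafachronic acid high control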

activation, active:
CC(CC(=O)Nc1ccccc1)n1ccnc1 (stereo not drawn) 5.72%
OC(c1ccccc1)c1nc(-c2cnc3ccccc3c2)cs1 (stereo not drawn) 7.43%
COc1ccc(C2=Nc3ccccc3NC(=O)C2N(C(=O)c2cc3ccccc3[nH]2)c2ccccc2)cc1 (stereo not drawn) 6.3%
CC(=O)Nc1cccc(-c2csc(Nc3cccc(C)n3)n2)c1 6.6%
O=C(OCC(=O)c1c[nH]c2ccccc12)c1cccc(O)c1 8.68%
CCS(=O)(=O)N1Cc2ccccc2CC1C(=O)Nc1nc2ccc(F)cc2s1 (stereo not drawn) 7.31%
O=C(O)c1ccccc1CSc1nc2ccccc2s1 8.09%
COc1ccc(C2COC(=O)C2=N)c(NC(=O)c2ccccc2)c1 (stereo not drawn) 8.16%
O=C(Oc1ccc([N+](=O)[O-])cc1)c1ccc2ccccc2n1 8.61%
Cc1ccc(NC(=O)c2cnc(SCC(=O)NCC3CCCO3)n(C)c2=O)cc1 (stereo not drawn) 5.83%

activation, inactive:
COC(=O)c1ccc(CN2C(=O)[C@]3(OCCC=C[C@H]3C)c3c(Br)cccc32)cc1 -3.24%
COc1ccc(-n2c(COc3ccccc3)nnc2SCC(=O)Nc2ccc3c(c2)OCO3)cc1 -3.31%
COC(=O)C12C=C3CC(c4ccccc4)=C3C(=O)N1Cc1[nH]c3ccccc3c1C2 (stereo not drawn) 1.08%
O=C(O)CCCC(=O)Nc1ccccc1-n1ccnc1 -1.24%
CC(C)(C)NC(=O)C(c1cccnc1)N(C(=O)c1cnco1)c1ccc(C(C)(C)C)cc1 (stereo not drawn) -2.31%
C[C@@H]1ON(C)[C@H]2C[C@H]3c4[nH]c5cccc(-c6ccc7c(c6)OCO7)c5c4CCN3C[C@@H]12 -1.17%
Cc1cccc(C(=O)Nc2c(-c3ccc(F)cc3)nc3ncccn23)c1 -3.14%
O=C(Nc1ccc(F)cc1)c1cc2c(s1)CCCC2 3.72%
COc1cccc(N(C(=O)CNC(=O)c2ccco2)C(C(=O)NC2CCCCC2)c2cccnc2)c1 (stereo not drawn) -0.65%
O=C(COC(=O)CCc1nc2ccccc2c(=O)[nH]1)Nc1ccc(N2CCOCC2)cc1 -1.31%
Cc1ccccc1NC(=O)Cn1nnc(-c2ccccc2F)n1 1.07%
COc1ccc(C2CC(c3cccs3)=NN2C(=O)CSc2nnc(N)s2)cc1OC (stereo not drawn) -1.14%
COc1ccc2oc(N)c(C=O)c(=O)c2c1 -0.56%
Cc1ccc(Cn2cc(CN3[C@@H](C)COc4cc(Br)ccc4S3(=O)=O)nn2)cc1 -3.6%
CC(C)CNc1cccc2c1S(=O)(=O)N[C@H](CC(C)C)CO2 -1.3%
COC(=O)c1cccc(Cn2ccc3ccc(-c4ccc5ccn(C(=O)c6ccccc6C)c5c4)cc32)c1 -0.36%
CCC(C)C(=O)Nc1cc([N+](=O)[O-])ccc1Cl (stereo not drawn) 1.23%
CCOc1ccc(-n2c(SCC(=O)Nc3cc(C)c(NC(=O)c4ccccc4)cc3OC)nnc2-c2cccs2)cc1 -0.56%
Cc1cc(=O)[nH]c(SCC(=O)Nc2ccc(F)cc2F)n1 -0.74%
COC(=O)C1=C(C)N(Cc2ccc(C(F)(F)F)cc2)C(=NCc2ccccc2)NC1c1ccccc1C(F)(F)F (stereo not drawn) 0.56%
CCOc1ccc2[nH]c(=S)sc2c1 -0.28%
O=C(CN1C(=O)c2ccccc2S1(=O)=O)N1CCc2ccccc21 -5.07%
FC(F)(F)Oc1ccc(-c2cn3cccnc3n2)cc1 0.45%
Cc1ccccc1NC(=O)N1CCCC1C(=O)NCc1ccccc1 (stereo not drawn) 0.56%
Nc1cc(=O)c2[nH]cnc2[nH]1 -0.07%
N#Cc1ccc(OCCCN2CCC(C(O)(c3ccccc3)c3ccccc3)CC2)c(F)c1 -0.43%
COc1ccccc1OCC(=O)OCc1cc(-c2ccco2)on1 -2.08%
Cc1cc(OC(=O)NCCc2ccc(F)cc2)ccc1F -1.94%
CC(=O)Nc1ccc(S(=O)(=O)NC2Cc3ccccc3C2)cc1 -1.07%
Cc1ccc(S(=O)(=O)C(C#N)c2nc3ccccc3nc2N2CCCC2)cc1C (stereo not drawn) -0.94%
O=c1[nH]n2c(=O)c3c([nH]c2c1N=Nc1ccccc1)CCC3 0.16%
C[C@H](C(=O)N(C)c1ccccc1)[C@@H](O)c1ccc(Cl)cc1 -1.63%
CN(NC(=O)C1CC(=O)N(c2ccccc2)C1)C1=NS(=O)(=O)c2ccccc21 (stereo not drawn) 1.93%
C=CCN1C(=O)[C@@H](CC(=O)NCCCOCCCC)[C@]2(C(=O)OCC)CCCCC/C=C/12 -0.92%
O=C(N[C@H](Cc1ccccc1)C(=O)N1CCCN(Cc2cccs2)CC1)[C@H]1O[C@@H](n2ccc(=O)[nH]c2=O)[C@H](O)[C@@H]1O -1.83%
CC(=O)Nc1ccc(C(=O)CSc2nc3ccc(C)cc3[nH]2)cc1 4.98%
CCOC(=O)[C@@]12CN(C(=O)OC(C)(C)C)CC=C1N(Cc1ccc(OC)cc1)C(=O)[C@H]2CC(=O)NCc1ccc(OC)c(OC)c1 -1.83%
CC(C)(C)N1CC(c2nc3ccccc3n2Cc2ccc(F)cc2)CC1=O (stereo not drawn) 0.33%
O=S1(=O)c2c(cccc2N2CCSCC2)Oc2ccccc2CN1Cc1cn(Cc2ccc(F)cc2)nn1 -2.88%
Nn1c(SCC(=O)N2c3ccccc3Sc3ccccc32)nnc1-c1n[nH]c2c1CCC2 -2.66%
Cc1c[nH]c2cccc(-c3ccc(Cl)cc3)c12 2.81%
CCOc1ccccc1NC(=O)c1cccnc1 -0.55%
Cc1cc(C)c(C=NNc2nc3c([nH]2)c(=O)n(C)c(=O)n3C)c(C)c1 1.11%
Cc1cccc(NS(=O)(=O)c2cccc(C(=O)NNC(=O)c3ccccc3O)c2)c1 -2.63%
CCOc1ncccc1C(=O)OCC(=O)c1c[nH]c2ccccc12 4.68%
Cc1cc(=O)oc(C)c1C(=O)NCCN(C)Cc1ccccc1 -0.39%
O=C(Nc1ccc2c(c1)OCCO2)C1c2ccccc2OCC(=O)N1Cc1ccccn1 (stereo not drawn) 2.69%
COc1ccc(-c2noc(CCC(=O)N3CCN(c4cccc(C)c4)CC3)n2)cc1 -0.53%

— PubChem BioAssay AID652067 (The Scripps Research Institute Molecular Screening Center, 2013)
